Screens deposited in PubChem by several laboratories.
Hits are enriched below; roughly 5.2% of the tested compounds scored in any of these assays.
esBAF inh – SWI/SNF esBAF complex inhibition. hit rate 2% among 350,000. AID 602393. reporter increase, % at 12.5 µM. mouse ES cells, Bmi1-luciferase knock-in reporter, 24 h; 100% = twice the neutral-well signal; in the data active means activation above about 40%;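 further: 0% = median of the plate's neutral control wells and 100% = double that signal; a rise in the Bmi1 reporter signal indicates esBAF inhibition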
GRIN3A LBD mod – modulators (binders) of human NR3A ligand-binding domain. NR3A LBD differential scanning fluorimetry, Tm shift; 0% = protein alone, 100% = glycine-bound protein. hit rate 2.5% among 340,000. Tm shift relative to glycine control, % at 25 µM;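 active means melting temperature shift of at least 10% of the positive control shift, at one fixed dose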
NadD block – NadD (S. aureus) enzyme inhibition. purified NadD enzyme, colorimetric absorbance read-out. inhibition, % at 20 µM. hit rate 0.78% among 360,000; in the data active means inhibition above about 26%
SKN-1 inh – inhibitors of C. elegans SKN-1. C. elegans VP596 Pgst-4::GFP/RFP ratio, acrylamide-induced, 24 h. inhibition, % at 21.8 µM. hit rate 0.49% among 360,000. AID 624304;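 active means interference check ratio from 0.5 to 1.5 plus GFP to RFP signal ratio inhibition reaching or exceeding a fixed threshold, cut at about 30% in these data, passing the limit was not always enough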
Vif inh – blocks HIV Vif function; HEK293T cells, Vif self-association by quenched fluorescence, imaging, 24 h; inhibition, % at 7.49 µM; hit rate 0.35% among 340,000; AID 602346; in the data active means inhibition above about 50%, passing the limit was not always enough
SMARCA2 activ – increases SMARCA2 function in MMTV reporter cells. MG213 cells, MMTV-luciferase reporter, dexamethasone, overnight. activation, % at 9.1 µM. hit rate 1% among 370,000. AID 652017; in the data active means activation above about 7.8%;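 further: 0% = vehicle wells and 100% = reference activator wells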
Starred values were filed as active, the others as inactive; ? = inconclusive; nt = no result shown.

SMILES	esBAF inh	GRIN3A LBD mod	NadD block	SKN-1 inh	Vif inh	SMARCA2 activ
Fc1ccccc1Cn1nnc2c(NCCc3ccccn3)ncnc21	47.7*	0.7	2.7	8.3	-8.4	-1.5
O=C(CCNC(=O)c1ccco1)Nc1cccc(C(F)(F)F)c1	-8.4	-1.5	2.3	-0.6	1.6	-0.6
C=CCc1cccc(OC)c1OCCOCCn1ccnc1	4.5	12.2*	4.0	12.8	-11.3	-1.7
CCCC(=O)N1CCN(c2ccc(NC(=O)c3ccc([N+](=O)[O-])o3)cc2)CC1	nt	1.2	-0.5	3.6	29.9	-0.6
CN(C)CC(=O)Nc1ccc2c(c1)[C@@H]1C[C@H](CC(=O)N(C)C)O[C@H](CO)[C@@H]1O2	3.4	nt	nt	nt	nt	nt
O=C(Nc1ccc2sccc2c1)c1ccc(Cl)s1	12.8	23.4*	-4.2	4.4	-4.1	1.4
O=C(O)c1ccccc1NS(=O)(=O)c1ccc(NNC(=S)Nc2ccc(OC(F)F)cc2)c([N+](=O)[O-])c1	nt	6.3	16.0	1.0	nt	-0.6
Cc1ccccc1OCc1nc2ccccc2c(=O)n1N	28.0	-3.8	-3.9	-11.2	6.4	5.1
NS(=O)(=O)c1cccc(NS(=O)(=O)c2ccc(/C=C/C(=O)OCC(=O)c3ccc(Br)cc3)cc2)c1	-3.7	-0.6	0.3	-0.6	7.9	-2.6
COc1ccccc1NC(=O)c1ccccc1C(=O)O	nt	1.2	-2.9	-7.5	-1.9	-5.9
COc1ccc(NC(=S)Nc2cc(C)ccn2)c(OC)c1	67.6*	0.0	-1.9	5.1	15.4	7.1
COc1ccc(NC(=O)Nc2ccc3c(c2)C(=O)N([C@@H](C)CO)C[C@@H](C)[C@H](CN(C)S(C)(=O)=O)OCCCC[C@@H](C)O3)cc1	15.5	nt	nt	nt	nt	nt
CCN1C(=O)C(F)(CC)C(=O)c2ccccc21 (centres undefined)	nt	13.1*	-3.1	3.8	0.0	0.0
CCC(NC(=O)c1cc(COc2ccc(OC)cc2Cl)on1)c1ccncc1 (centres undefined)	46.9*	1.1	-1.3	18.1	1.6	-1.0
O=C(Nc1ccc(F)cc1)Nc1cccnc1	9.7	-3.2	-5.5	-4.2	nt	3.0
COc1cccc(S(=O)(=O)N(C)C[C@H]2Oc3ncc(C#CC(C)C)cc3C(=O)N([C@@H](C)CO)C[C@@H]2C)c1	2.4	nt	nt	nt	nt	nt
CCCCCN=C(N)N/N=C/c1c[nH]c2ccc(OC)cc12	-79.5	-2.2	9.4	21.1	81.1*	-9.6
Cc1cc(C)c(-c2nc3ccccc3s2)[nH]1	75.8*	-12.7	4.6	19.2	1.8	1.0
COc1ccc(NC(=O)C2CCCO2)cc1 (centres undefined)	2.5	-1.7	0.5	19.0	2.6	-1.0
O=C(N/N=C/c1c[nH]c2ccccc12)c1cccc(Cl)c1	?	37.0*	-20.4	10.1	3.0	0.8
COc1ccc(Cn2c(-c3ccco3)nc3oc4ccccc4c(=O)c3c2=O)cc1	67.6*	-1.1	6.1	-13.8	-2.1	-0.3
Clc1cccc(Cl)c1CSc1nnc2ccccn12	nt	-2.9	-4.8	12.6	-3.6	-3.3
C[C@@H]1CCCCO[C@@H](CN(C)C(=O)Nc2ccc3c(c2)OCO3)[C@H](C)CN([C@@H](C)CO)C(=O)c2cc(NC(=O)c3ccncc3)ccc2O1	5.2	nt	nt	nt	nt	nt
CCS(=O)(=O)N1Cc2ccccc2CC1C(=O)Nc1cccc(OC)c1 (centres undefined)	53.2*	-0.8	-4.8	4.2	nt	4.6
CCc1cc(C(=O)N=Nc2c(O)[nH]c3c(Br)cc(Br)cc23)c2ccccc2n1	-7.8	7.3	53.6*	19.8	10.3	-2.3
SMILES	esBAF inh	GRIN3A LBD mod	NadD block	SKN-1 inh	Vif inh	SMARCA2 activ
O=C(O)c1cc(N/N=C/c2c[nH]c3ccccc23)ccc1Cl	?	21.7*	8.9	13.7	3.1	4.7
O=C(C[C@H]1CC[C@H](NC(=O)C2CCOCC2)[C@@H](CO)O1)Nc1nccs1	-3.6	nt	nt	nt	nt	nt
C[C@H]1CN([C@@H](C)CO)C(=O)Cc2cc(N(C)C)ccc2O[C@@H]1CN(C)C	-1.7	nt	nt	nt	nt	nt
CCc1nnc(NC(=O)Cc2c[nH]c3ccccc23)s1	nt	-2.4	5.4	6.2	23.8	-3.1
O=C(Nc1nc(-c2ccccc2)cs1)c1cccs1	61.6*	1.3	-12.0	63.2*	nt	-0.4
COC(=O)C[C@@H]1C[C@H]2c3cc(NC(=O)c4cccnc4)ccc3O[C@H]2[C@@H](CO)O1	3.2	nt	nt	nt	nt	nt
CN1C(=O)c2cc(NC(=O)NC3CCCC3)ccc2OC[C@H]2O[C@H](CC(=O)NCC3CC3)CC[C@H]21	-2.4	nt	nt	nt	nt	nt
